# Source: PubChem BioAssay
# Where “and” joins values, the source holds several entries; their conditions need not be identical. Identical values can stand only once. Results filed as inconclusive are left out. Calls of active or inactive are those of the source.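 Rule for the calls, unless noted: active = normalized viability below 100% at a tested concentration; inactive = the rest.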
# How the values were obtained:
# [1] = P. berghei load reduction in hepatocytes – cell-based, HepG2, luciferase luminescence, HepG2 viability, primary screen (AID 624349; in the data active = parasite load remaining mostly below about 12%, no sharp cut-off; inactive = mostly above about 10%;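 note: 100% = mean of DMSO negative control wells on the same plate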); conditions: P. berghei liver stage in HepG2, luciferase luminescence, concentration not given here; parasite load remaining: stronger effect = lower value; viability: measured here: HepG2 viability without parasites
# [2] = Wnt pathway potentiators raising nuclear beta-catenin – imaging, WNT3A-conditioned medium, mouse C2C12, NPC library, primary screen (AID 1117326; in the data active = nuclear beta-catenin stimulation mostly above about 4.2%, no sharp cut-off; inactive = mostly below about 10%); conditions: stronger effect = higher value
# [3] = stimulators of insulin release from INS-1E, primary screen, cell-based, 5 mM glucose, NPC library (AID 1117329;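 active = compound raises insulin release from rat beta cells at 5 mM glucose, no numeric limit stated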); conditions: rat INS-1E insulin secretion, at 10 µM, stronger effect = higher value
# [4] = growth inhibition of GSK3B-pretreated HCT116 cells – cell-based, CellTiter-Glo, 0.2 to 20 µM (AID 1117336;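 active = compounds lowering colon cancer cell viability after pretreatment blocking the GSK3B kinase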); conditions: HCT116 viability after GSK3B inhibitor, at 20 µM, stronger effect = higher value
# [5] = inhibition of endothelial tube formation, primary screen, imaging, VEGF stimulated, CD31 staining, tube area, NPC library (AID 1117340;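 active = compound that reduces growth-factor-driven endothelial tube area in a mixed cell culture, no cutoff stated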); conditions: VEGF-stimulated ADSC/ECFC co-culture, at 10 µM, stronger effect = higher value
# [6] = GLP1 release stimulators, primary, NCI-H716, NPC library (AID 1117341;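 active = compound raises GLP1 secretion from the human gut endocrine cells, with no numeric limit stated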); conditions: NCI-H716 cells, at 10 µM, stronger effect = higher value
# [7] = HCT116 colon cancer cell growth inhibition, primary screen, CellTiter-Glo luminescence, NPC library (AID 1117342;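 active = compounds that lower survival of HCT116 colon cancer cells in the luminescence readout, no numeric limit stated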); conditions: at 20 µM (top of the series)
# [8] = reduced SW480 viability measured with CellTiter-Glo, NPC library, primary (AID 1117343;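 active = compounds that lower viability of the colon cancer cells in the luminescence readout, with no numeric limit stated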); conditions: CellTiter-Glo luminescence; at 20 µM (top of the series) unless noted
# [9] = NPC library primary testing for decreased DLD-1 cell viability via CellTiter-Glo (AID 1117346;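 active = compounds that lower survival of DLD-1 colon cancer cells in the luminescence readout, no cutoff given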); conditions: DLD-1 viability, CellTiter-Glo luminescence; at 20 µM (top of the series)
# [10] = tested on: Aerobactin synthetase IucA (Klebsiella pneumoniae); test: inhibition of K. pneumoniae IucA enzyme – biochemical, Tocris library, absorbance (AID 1345561; call rule not given here;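 note: 100% = enzyme without compound and 0% = no enzyme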); conditions: purified IucA enzyme assay, absorbance (OD) read-out; stronger effect = lower value;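 tested at 8 µM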
# [11] = viability loss in pontine glioma line – cell-based, SU-DIPG-XVII, MIPE5.0, CellTiter-Glo, qHTS, dose response (AID 1347060; cut-off not given, nearly all actives have AC50 up to about 26 µM;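 note: cells exposed to compound for 48 hours before viability readout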); conditions: CellTiter-Glo ATP luminescence
# [12] = viability loss in pontine glioma line – cell-based, SU-DIPG-XIII, MIPE4.0, CellTiter-Glo, qHTS, dose response (AID 1347061; cut-off not given, nearly all actives have AC50 up to about 37 µM;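 note: cells exposed to compound for 48 hours before readout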); conditions: CellTiter-Glo ATP luminescence
# [13] = viability loss in pontine glioma line – cell-based, SU-DIPG-IV, MIPE4.0, CellTiter-Glo, qHTS, dose response (AID 1347063; cut-off not given, nearly all actives have AC50 up to about 30 µM;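 note: compound exposure lasted 48 hours before the viability readout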); conditions: CellTiter-Glo ATP luminescence
# [14] = growth inhibition of DIPG cells – cell-based, MIPE5.0 library, qHTS (AID 1347068; cut-off not given, nearly all actives have IC50 up to about 30 µM); conditions: SU-DIPG-XXV viability
# [15] = viability loss with induced miR-34 in A549 – imaging, A549 dox-inducible miR-34, nuclei and caspase counts, primary screen (AID 1347080;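 active = compounds whose cell count with miR-34 switched on is under 0.7 times the count with it off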); conditions: A549 miR-34 inducible, Hoechst nuclei count, 48 h
# [16] = MELAS cybrid and Rieske KO viability enhancers – cell-based, MELAS cybrids, Rieske KO mouse fibroblasts, CellTiter-Glo, primary screen (AID 1508586); conditions: low glucose;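 note: z relative to plate mean and SD of compound and empty wells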
# [17] = drug combination growth inhibition, ovarian cancer – cell-based, oncology-focused library, rucaparib conditional, profiling panel (AID 1508598); conditions: patient-derived ovarian cancer cells, CellTiter-Glo viability, 144 h, stronger effect = lower value
# [18] = target: NAD(+) hydrolase SARM1 (Homo sapiens) (UniProt Q6SZW1); test: blocking NAD cleavage by SARM1 SAM-TIR – cell lysate, NAD-Glo luminescence (AID 1508614;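 active = compound whose remaining NAD level is above about 45 nM, limit read from the data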;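 note: higher remaining NAD means stronger inhibition of SARM1 NADase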); conditions: SAM-TIR HEK293T lysate NADase, at 1 µM, stronger effect = higher value
# Sequence of NAD(+) hydrolase SARM1 (Homo sapiens) (Q6SZW1 whole entry, looked up): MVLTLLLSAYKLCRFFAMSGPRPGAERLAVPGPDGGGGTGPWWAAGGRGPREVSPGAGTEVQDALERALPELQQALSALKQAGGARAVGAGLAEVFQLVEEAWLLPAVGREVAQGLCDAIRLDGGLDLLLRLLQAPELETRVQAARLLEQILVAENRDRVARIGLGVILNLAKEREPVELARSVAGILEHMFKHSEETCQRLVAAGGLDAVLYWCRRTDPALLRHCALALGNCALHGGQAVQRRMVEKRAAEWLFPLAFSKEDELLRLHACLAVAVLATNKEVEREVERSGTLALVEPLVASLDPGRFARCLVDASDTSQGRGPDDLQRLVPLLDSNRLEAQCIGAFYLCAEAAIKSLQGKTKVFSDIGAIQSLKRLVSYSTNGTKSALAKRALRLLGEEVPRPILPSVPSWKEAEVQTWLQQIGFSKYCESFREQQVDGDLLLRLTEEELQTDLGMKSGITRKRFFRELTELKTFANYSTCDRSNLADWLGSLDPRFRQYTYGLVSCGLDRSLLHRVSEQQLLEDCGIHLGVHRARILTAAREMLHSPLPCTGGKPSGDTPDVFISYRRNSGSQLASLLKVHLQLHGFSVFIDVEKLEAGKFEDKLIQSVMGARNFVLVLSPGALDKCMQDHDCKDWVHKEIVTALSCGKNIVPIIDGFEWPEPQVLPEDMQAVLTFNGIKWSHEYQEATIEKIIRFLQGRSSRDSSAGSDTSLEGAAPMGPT
# [19] = galactose survival enhancers in mitochondrial complex I cybrids – cell-based, galactose medium, ATP luminescence, primary screen (AID 1645843;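 active = z-score of at least 1.8 in each of two replicates, scored against plate mean and spread of sample wells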;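 note: positive z means more ATP and so rescue of galactose-driven cybrid death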); conditions: complex I mutant cybrid cells, 72 h, stronger effect = higher value
structure (smiles),measurement,setting,value
Nc1nc(Cl)nc2c1ncn2[C@@H]1O[C@H](CO)[C@@H](O)[C@@H]1F,parasite load remaining,[1],11.2% (inactive)
same,viability,[1],84%
same,nuclear beta-catenin stimulation,[2]; at 10 µM,30.8% (inactive)
same,nuclear beta-catenin stimulation,"[2]; stimulation, at 2 µM",17.4%
same,insulin secretion stimulation,[3],0.1% (inactive)
same,viability decrease,[4],44.1% (active)
same,tube area decrease,[5],104% (active)
same,GLP1 secretion stimulation,[6],0.3% (inactive)
same,inhibition of viability,[7],80.9% (active)
same,viability decrease (inhibition),[8],59.6% (active)
same,viability decrease (inhibition),[9],43.5% (inactive)
same,remaining activity,[10],104% (inactive)
same,AC50,[11],332 nM (active)
same,outcome,[12],inactive
same,AC50,[13],33.2 nM (active)
same,outcome,[14],inactive
same,fold change,"[15]; stronger effect = lower value, cell number ratio, induced over uninduced",1.02 (inactive) and 0.96 (inactive)
same,fold change,[15]; measured here: relative caspase fold change +Dox/-Dox,1.45 and 0.847
same,cell count,"[15]; measured here: total cells with miR-34 induction, stronger effect = lower value",3880 and 3040
same,cell count,[15]; measured here: total cells without miR-34 induction,3820 and 3160
same,z-score,"[16]; MELAS cybrid survival, CellTiter-Glo 48 h, stronger effect = higher value",-2.1
same,z-score,"[16]; Rieske KO mouse fibroblast survival, CellTiter-Glo 72 h",2.02
same,viability,"[17]; at 0.000305 µM, OCI-C5x cells, with rucaparib 10 µM, 100% = cells with rucaparib alone",115% (inactive)
same,viability,"[17]; at 0.000305 µM, OCI-C5x cells, without rucaparib",107% (inactive)
same,viability,"[17]; at 0.000305 µM, OCI-P5x cells, with rucaparib 20 µM, 100% = cells with rucaparib alone",116% (inactive)
same,viability,"[17]; at 0.000305 µM, OCI-P5x cells, without rucaparib",113% (inactive)
same,viability,"[17]; at 0.00122 µM, OCI-C5x cells, with rucaparib 10 µM, 100% = cells with rucaparib alone",118% (inactive)
same,viability,"[17]; at 0.00122 µM, OCI-C5x cells, without rucaparib",113% (inactive)
same,viability,"[17]; at 0.00122 µM, OCI-P5x cells, with rucaparib 20 µM, 100% = cells with rucaparib alone",112% (inactive)
same,viability,"[17]; at 0.00122 µM, OCI-P5x cells, without rucaparib",109% (inactive)
same,viability,"[17]; at 0.00488 µM, OCI-C5x cells, with rucaparib 10 µM, 100% = cells with rucaparib alone",116% (inactive)
same,viability,"[17]; at 0.00488 µM, OCI-C5x cells, without rucaparib",110% (inactive)
same,viability,"[17]; at 0.00488 µM, OCI-P5x cells, with rucaparib 20 µM, 100% = cells with rucaparib alone",115% (inactive)
same,viability,"[17]; at 0.00488 µM, OCI-P5x cells, without rucaparib",118% (inactive)
same,viability,"[17]; at 0.0195 µM, OCI-C5x cells, with rucaparib 10 µM, 100% = cells with rucaparib alone",113% (inactive)
same,viability,"[17]; at 0.0195 µM, OCI-C5x cells, without rucaparib",112% (inactive)
same,viability,"[17]; at 0.0195 µM, OCI-P5x cells, with rucaparib 20 µM, 100% = cells with rucaparib alone",111% (inactive)
same,viability,"[17]; at 0.0195 µM, OCI-P5x cells, without rucaparib",95% (active)
same,viability,"[17]; at 0.0781 µM, OCI-C5x cells, with rucaparib 10 µM, 100% = cells with rucaparib alone",98% (active)
same,viability,"[17]; at 0.0781 µM, OCI-C5x cells, without rucaparib",78.6% (active)
same,viability,"[17]; at 0.0781 µM, OCI-P5x cells, with rucaparib 20 µM, 100% = cells with rucaparib alone",111% (inactive)
same,viability,"[17]; at 0.0781 µM, OCI-P5x cells, without rucaparib",84.8% (active)
same,viability,"[17]; at 0.313 µM, OCI-C5x cells, with rucaparib 10 µM, 100% = cells with rucaparib alone",24% (active)
same,viability,"[17]; at 0.313 µM, OCI-C5x cells, without rucaparib",24.6% (active)
same,viability,"[17]; at 0.313 µM, OCI-P5x cells, with rucaparib 20 µM, 100% = cells with rucaparib alone",57.8% (active)
same,viability,"[17]; at 0.313 µM, OCI-P5x cells, without rucaparib",29.3% (active)
same,viability,"[17]; at 1.25 µM, OCI-C5x cells, with rucaparib 10 µM, 100% = cells with rucaparib alone",22.5% (active)
same,viability,"[17]; at 1.25 µM, OCI-C5x cells, without rucaparib",23.9% (active)
same,viability,"[17]; at 1.25 µM, OCI-P5x cells, with rucaparib 20 µM, 100% = cells with rucaparib alone",42.3% (active)
same,viability,"[17]; at 1.25 µM, OCI-P5x cells, without rucaparib",20.5% (active)
same,viability,"[17]; at 5 µM, OCI-C5x cells, with rucaparib 10 µM, 100% = cells with rucaparib alone",19.1% (active)
same,viability,"[17]; at 5 µM, OCI-C5x cells, without rucaparib",19.7% (active)
same,viability,"[17]; at 5 µM, OCI-P5x cells, with rucaparib 20 µM, 100% = cells with rucaparib alone",36.1% (active)
same,viability,"[17]; at 5 µM, OCI-P5x cells, without rucaparib",18.2% (active)
same,remaining NAD,[18],10 nM (inactive)
same,z-score,[19],-0.56 (inactive) and -2.21 (inactive)
